Several values for one entry are separate records, joined by “and”; a condition that tells them apart may be missing. Identical values can stand only once. Inconclusive results are not listed. The source holds several records for some structures; these can differ, active in one and inactive in another. Activity calls are given as the source filed them. How the source made its calls, unless noted: active means hit-call score of the fitted dose curve at least 0.9, where 1 is the maximum; inconclusive means response in the unintended direction; inactive means score below 0.9.

Assay [1] in a line: Tanguay_ZF_120hpf_TR_legacy: (Legacy) Oregon State University Tanguay Lab 120 Hour Post-fertilization zebrafish Assay for Touch Response (AID 2283667). In a few lines:
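5D WT embryos; static exposure to 120 hpf, 28C, sealed/dark; DMSO 0.64% v/v final. TR scored present/absent; dead embryos excluded. Pos ctrl 5uM trimethyltin chloride.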

The nature of assay [2]: CLD_ACTIN_24hr: CellzDirect (CLD) Gene Expression Assay for Baseline Control (Actin) at 24 hours (AID 2283670). The method in brief:
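Primary human hepatocytes dosed over multiple concentrations with 0.2% DMSO vehicle; actin mRNA measured at 24 h by qNPA chemiluminescence. Background control endpoint, fitted as gain of signal versus DMSO.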

Read-out in assay [3]: Cytochrome P450 2C19 (Homo sapiens) (UniProt P33261)
Briefly: CLD_CYP2C19_6hr: CellzDirect (CLD) Gene Expression Assay for xenobiotic metabolism (CYP2C19) at 6 hours (AID 2283678). The method in brief: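 Primary human hepatocytes from two donor preparations were dosed daily, with 0.2% DMSO as vehicle, and harvested 6 h after dosing. CYP2C19 mRNA induction was measured by qNPA chemiluminescence and fitted as gain of signal against DMSO.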

A short description of assay [4]: CCTE_Padilla_ZF_144hpf_TERATOSCORE: (Legacy) CCTE's 144 Hour Post-fertilization zebrafish Assay Teratoscore, Padilla Lab (AID 2283679; active means hit-call score of the fitted dose curve at least 0.9, where 1 is the maximum; inactive means score below 0.9;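 on AC50: zebrafish embryos with chorions exposed by immersion from 6-8 hpf to 5 dpf with daily renewal; teratogenicity score from eye scoring of death hatching and malformations at 144 hpf; higher score means more developmental defects relative to DMSO baseline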). In a few lines:
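Larvae scored by eye at 144 hpf for death, hatching and malformations after a day in clean Hanks'. Before that, daily-renewed exposure at 80 uM (0.4% DMSO, 26C) from roughly 6-8 hpf through 5 dpf, 4 embryos per chemical.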

Read-out in assay [5]: Broad substrate specificity ATP-binding cassette transporter ABCG2 (Homo sapiens) (UniProt Q9UNQ0)
Briefly: CLD_ABCG2_24hr: CellzDirect (CLD) Gene Expression Assay for ABC Transporter (ABCG2) at 24 hours (AID 2283685). The method in brief: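 Primary human hepatocytes were dosed daily with ToxCast chemicals at multiple concentrations (vehicle 0.2% DMSO). ABCG2 mRNA was measured at 24 h by qNPA chemiluminescence; induction was scored as gain of signal versus DMSO.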

Read-out in assay [6]: Cytochrome P450 2C9 (Homo sapiens) (UniProt P11712)
Briefly: CLD_CYP2C9_24hr: CellzDirect (CLD) Gene Expression Assay for xenobiotic metabolism (CYP2C9) at 24 hours (AID 2283688). The method in brief: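 Primary human hepatocytes from two donor preparations, dosed daily for two days at multiple concentrations; vehicle 0.2% DMSO. CYP2C9 mRNA induction at 24 h measured by qNPA chemiluminescence relative to DMSO; cytotoxicity annotated from morphology.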

Read-out in assay [7]: xenobiotic metabolism (CYP2C9), CYP2C9 (gene 1559)
Briefly: CLD_CYP2C9_6hr: CellzDirect (CLD) Gene Expression Assay for xenobiotic metabolism (CYP2C9) at 6 hours (AID 2283664). The method in brief:
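Primary human hepatocytes dosed daily with test chemicals at multiple concentrations; harvested at 6 h. CYP2C9 mRNA induction measured by qNPA chemiluminescence. Gain of signal fitted against 0.2% DMSO vehicle; cytotoxicity annotated from phase-contrast morphology.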

Read-out in assay [8]: sulfotransferase (SULT2A), SULT2A1 (gene 6822)
Briefly: CLD_SULT2A_6hr: CellzDirect (CLD) Gene Expression Assay for sulfotransferase (SULT2A) at 6 hours (AID 2283669).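 Further: hits raise transcript level above the DMSO vehicle baseline.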 The method in brief:
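Primary human hepatocytes from two donor preparations were dosed daily with chemicals or 0.2% DMSO and harvested at 6 h. Transcript induction read by qNPA chemiluminescence, fitted for gain of signal relative to DMSO; morphology-based cytotoxicity annotated.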

Read-out in assay [9]: Cytochrome P450 2B6 (Homo sapiens) (UniProt P20813)
Briefly: CLD_CYP2B6_24hr: CellzDirect (CLD) Gene Expression Assay for xenobiotic metabolism (CYP2B6) at 24 hours (AID 2283686). The method in brief: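 Primary human hepatocytes dosed daily for two days with fresh solutions, harvested at 24 hours; mRNA induction quantified by qNPA chemiluminescence, gain of signal vs 0.2% DMSO vehicle. Cytotoxicity annotated from phase-contrast morphology.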

Read-out in assay [10]: alkyl and aryl transferase (GSTA2), GSTA2 (gene 2939)
Briefly: CLD_GSTA2_6hr: CellzDirect (CLD) Gene Expression Assay for alkyl and aryl transferase (GSTA2) at 6 hours (AID 2283666). The method in brief: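 Primary human hepatocytes from two donor preparations were dosed daily with fresh compound at multiple concentrations, 0.2% DMSO vehicle. GSTA2 mRNA was measured at 6 hours by qNPA chemiluminescence; induction fitted relative to DMSO, with cytotoxicity flagged morphologically.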

Read-out in assay [11]: glucuronosyltransferase (UGT1A1), UGT1A1 (gene 54658)
Briefly: CLD_UGT1A1_6hr: CellzDirect (CLD) Gene Expression Assay for glucuronosyltransferase (UGT1A1) at 6 hours (AID 2283672). In a few lines:
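Primary human hepatocytes from two donor preparations, dosed with fresh solutions in 0.2% DMSO, harvested at 6 h. UGT1A1 mRNA measured by qNPA chemiluminescence; induction fitted upward versus DMSO.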

Read-out in assay [12]: xenobiotic metabolism (CYP1A1), CYP1A1 (gene 1543)
Briefly: CLD_CYP1A1_24hr: CellzDirect (CLD) Gene Expression Assay for xenobiotic metabolism (CYP1A1) at 24 hours (AID 2283673). In a few lines: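 Primary human hepatocytes dosed daily with fresh solutions in 0.2% DMSO vehicle. mRNA measured at 24 h by quantitative nuclease protection assay with chemiluminescence; gain-of-signal fit versus DMSO, with morphology-based cytotoxicity flags.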

Read-out in assay [13]: ABC Transporter (ABCB11), ABCB11 (gene 8647)
Briefly: CLD_ABCB11_24hr: CellzDirect (CLD) Gene Expression Assay for ABC Transporter (ABCB11) at 24 hours (AID 2283674; active means hit-call score of the fitted dose curve at least 0.9, where 1 is the maximum; inactive means score below 0.9). The method in brief:
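Primary human hepatocytes were dosed daily for two days, with 0.2% DMSO vehicle. ABCB11 mRNA induction was measured at 24 hours by quantitative nuclease protection assay with chemiluminescence. Gain of signal was fitted relative to DMSO.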

Read-out in assay [14]: ABC Transporter (ABCB1), ABCB1 (gene 5243)
Briefly: CLD_ABCB1_24hr: CellzDirect (CLD) Gene Expression Assay for ABC Transporter (ABCB1) at 24 hours (AID 2283684). The method in brief: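 Primary human hepatocytes, two donor preparations, dosed daily with fresh solutions; vehicle 0.2% DMSO; harvested at 24 h. ABCB1 mRNA measured by quantitative nuclease protection assay (chemiluminescence); morphology-based cytotoxicity annotated.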

Read-out in assay [15]: Cytochrome P450 (CYP24A1_1), CYP24A1 (gene 1591)
Briefly: LTEA_HepaRG_CYP24A1_1: Life Technologies and Expression Analysis (LTEA) Assay for Cytochrome P450 (CYP24A1_1) using HepaRG (AID 2283671; active means hit-call score of the fitted dose curve at least 0.9, where 1 is the maximum; inactive means score below 0.9). The following applies: mRNA level, 48 h; actives raise or lower the signal. The method in brief:
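In this test, gene induction or suppression of CYP24A1 in human HepaRG liver cells is measured by qRT-PCR after 48 h chemical treatment (eight concentrations, maximum 100 uM). Values are fitted bidirectionally relative to DMSO.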

Read-out in assay [16]: Cytochrome P450 2B6 (Homo sapiens) (UniProt P20813)
Briefly: CLD_CYP2B6_6hr: CellzDirect (CLD) Gene Expression Assay for xenobiotic metabolism (CYP2B6) at 6 hours (AID 2283677).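 Further: actives raise CYP2B6 transcript above DMSO baseline so AC50 marks an inducer.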 In a few lines: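 Primary human hepatocytes dosed with chemicals at multiple concentrations, vehicle 0.2% DMSO; CYP2B6 mRNA induction measured 6 h after dosing by quantitative nuclease protection assay with chemiluminescence, gain of signal fitted relative to DMSO.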

Broad substrate specificity ATP-binding cassette transporter ABCG2 (Homo sapiens), sequence (Q9UNQ0 whole entry, looked up): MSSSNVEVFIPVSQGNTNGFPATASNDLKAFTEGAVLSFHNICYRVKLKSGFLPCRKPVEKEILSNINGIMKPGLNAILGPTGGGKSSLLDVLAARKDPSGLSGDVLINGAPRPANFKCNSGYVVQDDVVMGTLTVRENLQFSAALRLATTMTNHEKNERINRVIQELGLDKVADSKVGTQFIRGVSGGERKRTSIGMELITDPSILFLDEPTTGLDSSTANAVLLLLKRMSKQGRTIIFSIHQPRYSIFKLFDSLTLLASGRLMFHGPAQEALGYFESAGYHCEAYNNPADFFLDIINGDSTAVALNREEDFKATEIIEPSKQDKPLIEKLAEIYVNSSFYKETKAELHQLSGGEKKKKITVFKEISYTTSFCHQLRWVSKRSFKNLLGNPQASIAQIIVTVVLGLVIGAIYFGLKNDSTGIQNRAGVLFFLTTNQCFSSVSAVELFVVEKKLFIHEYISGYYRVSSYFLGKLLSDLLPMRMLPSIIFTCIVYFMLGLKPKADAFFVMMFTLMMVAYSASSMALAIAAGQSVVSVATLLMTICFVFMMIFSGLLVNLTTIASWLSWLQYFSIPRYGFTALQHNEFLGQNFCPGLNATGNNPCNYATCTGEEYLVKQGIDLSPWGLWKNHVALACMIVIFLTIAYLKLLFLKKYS
Cytochrome P450 2C19 (Homo sapiens), sequence (P33261 whole entry, looked up): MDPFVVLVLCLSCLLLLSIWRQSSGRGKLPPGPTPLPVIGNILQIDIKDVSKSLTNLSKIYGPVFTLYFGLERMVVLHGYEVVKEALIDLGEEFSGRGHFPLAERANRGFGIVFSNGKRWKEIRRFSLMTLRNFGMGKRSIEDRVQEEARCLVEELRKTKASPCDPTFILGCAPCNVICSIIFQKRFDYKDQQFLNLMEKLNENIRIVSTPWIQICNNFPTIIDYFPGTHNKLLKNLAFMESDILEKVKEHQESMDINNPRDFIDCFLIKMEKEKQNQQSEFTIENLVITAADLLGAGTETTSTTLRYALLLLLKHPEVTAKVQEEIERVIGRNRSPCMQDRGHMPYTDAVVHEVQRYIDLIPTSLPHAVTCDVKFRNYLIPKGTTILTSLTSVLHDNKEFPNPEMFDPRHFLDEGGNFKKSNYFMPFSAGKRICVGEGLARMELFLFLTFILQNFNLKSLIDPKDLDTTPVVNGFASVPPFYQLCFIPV

In the case of `CS/C(C)=N/OC(=O)N(C)SN(C)C(=O)O/N=C(\C)SC`, the result in [1], in assay [2], in assay [3], in assay [5] and in [6] was inactive. For the same molecule, in assay [4], the AC50 – broadly, the midpoint of the concentration-response curve, whichever way the signal moves – was 32.7 µM (active).
For the molecule `CC(C)C1(C)N=C(c2nc3ccccc3cc2C(=O)O)NC1=O` (centres undefined), the outcome in [7], in assay [1], in [8], in assay [2], in assay [3] and in assay [4] was inactive. Also, in [9], the outcome was inactive.
As for `N#Cc1cc(Br)c(O)c(Br)c1`, the molecule was called inactive in assay [10], in assay [1], in assay [8], in [2] and in assay [11]. Besides, the AC50 in assay [12] was 20 µM (active); in assay [4], 15.3 µM (active).
For the molecule `CCCCOC(=O)c1ccccc1C(=O)OCCCC`, the molecule was classed as inactive in assay [7], in [1], in assay [8], in assay [2], in [12] and in assay [13]. The result in assay [3], in assay [5], in [9] and in assay [6] was inactive. Moreover, the AC50 in [12] is 4.22 µM (active); in assay [4] it was 1.83 µM (active); in assay [9], 5.33 µM (active).
For the molecule `CCc1nn(C)c(C(=O)NCc2ccc(C(C)(C)C)cc2)c1Cl`, the result in assay [10], in [1], in assay [2], in assay [3], in [5] and in assay [9] was inactive. Further, the AC50 in [8] is 2.8 µM (active); in [13], 34.8 µM (active); in [4] it was 0.164 µM (active).
`COC(=O)C(C)Oc1ccc(Oc2ccc(Cl)cc2Cl)cc1` (centres undefined): the call in [10], in [1], in [8], in [2], in assay [13] and in [3] was inactive. In addition, the molecule was called inactive in assay [14], in [5], in assay [9] and in assay [6]. Besides, the AC50 in [4] is 5.23 µM (active); in assay [9] it was 20 µM (active) and 34.6 µM (active).
Regarding `Cc1ccc(-c2c(Cl)nc(C#N)n2S(=O)(=O)N(C)C)cc1`, the molecule was classed as inactive in assay [10], in assay [1], in [2], in assay [3] and in [5]. The results for the AC50 in [8], in [12] and in assay [4] were 20 µM (active), 8.2 µM (active) and 5.47 µM (active), respectively.
In the case of `COC(=O)c1ccccc1C(=O)OC`, the call in assay [7], in [1], in [2], in assay [13], in [3] and in [4] was inactive. Moreover, the call in assay [9] and in assay [6] was inactive.
With `Fc1ccc(Oc2ccnc3cc(Cl)cc(Cl)c23)cc1`, the molecule was classed as inactive in [7], in assay [1], in [5] and in assay [9]. Moreover, the AC50 in assay [12] is 2.49 µM (active); in [4], 5.83 µM (active).
For `OC(c1ccc(Cl)cc1)(c1cncnc1)c1ccccc1Cl` (centres undefined), the call in [7], in assay [1], in assay [8], in assay [2], in [15] and in assay [14] was inactive. Besides, the call in [5] was inactive. The AC50 is 0.442 µM (active) in [16], 32.2 µM (active) in [4] and 1.24 µM (active) in assay [9].
Consider `N#CC(CCc1ccc(Cl)cc1)(Cn1cncn1)c1ccccc1` (centres undefined), for which the molecule was called inactive in [1], in [8], in assay [2], in assay [5] and in assay [6]. The results for the AC50 in assay [4] and in assay [9] were 25.8 µM (active) and 0.389 µM (active), respectively.
For `COc1ccc(C(c2ccc(OC)cc2)C(Cl)(Cl)Cl)cc1`, the call in assay [1], in assay [8], in assay [11] and in [6] was inactive. Besides, the AC50 in [4] is 1.14 µM (active); in assay [9], 7.11 µM (active).
